Measured values: the supplement of paper PMC8728848
Only a selection was taken, and the strongest signals are over-represented in it overall.

Experiments:
Assay in all cases: glycan array binding signal (z-score within array); higher = stronger binding
Settings in all cases: glycan notation: IUPAC condensed, linker removed
[1] = biological target: Fuc(a1-2)Gal(b1-3)GalNAc(a1-3)[Fuc(a1-2)]Gal(b1-4)Glc
Procedure, shortened: (§1)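 Glycan array data were curated from 3228 arrays in the Consortium for Functional Glycomics database and kept only where the protein sequence was available. Glycan names were converted to IUPAC-condensed notation, and columns mapping to the same glycan were averaged. The binding signal is a within-array Z-score, averaged across arrays of the same protein sequence at different concentrations or buffers and across linkers. Negative Z-scores can be read as non-binding.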

[2] = biological target: Fuc(a1-2)Gal(b1-3)[Fuc(a1-4)]GlcNAc
Procedure, shortened: as §1

Fuc(a1-2)Gal(b1-4)Glc6S = biological target: Fuc(a1-2)Gal(b1-4)Glc6S
Procedure, shortened: as §1

[3] = biological target: Fuc(a1-2)Gal(b1-4)GlcNAc(b1-2)Man(a1-3)[Fuc(a1-2)Gal(b1-4)GlcNAc(b1-2)Man(a1-6)]Man(b1-4)GlcNAc(b1-4)[Fuc(a1-6)]GlcNAc
Procedure, shortened: as §1

[4] = biological target: Fuc(a1-2)Gal(b1-4)GlcNAc(b1-6)GalNAc
Procedure, shortened: as §1

[5] = biological target: Fuc(a1-2)Gal(b1-4)[Fuc(a1-3)]GlcNAc
Procedure, shortened: as §1

[6] = biological target: Fuc(a1-2)Gal6S(b1-3)GlcNAc6S
Procedure, shortened: as §1

Fuc(a1-2)Gal6S(b1-4)Glc = biological target: Fuc(a1-2)Gal6S(b1-4)Glc
Procedure, shortened: as §1

[7] = biological target: Fuc(a1-2)[Gal(a1-3)]Gal(b1-3)GalNAc
Procedure, shortened: as §1

[8] = biological target: Fuc(a1-2)[Gal(a1-3)]Gal(b1-3)GlcNAc(b1-2)Man(a1-3)[Fuc(a1-2)[Gal(a1-3)]Gal(b1-3)GlcNAc(b1-2)Man(a1-6)]Man(b1-4)GlcNAc(b1-4)GlcNAc
Procedure, shortened: as §1

[9] = biological target: Fuc(a1-2)[Gal(a1-3)]Gal(b1-3)GlcNAc(b1-2)Man(a1-3)[Fuc(a1-2)[Gal(a1-3)]Gal(b1-3)GlcNAc(b1-2)Man(a1-6)]Man(b1-4)GlcNAc(b1-4)[Fuc(a1-6)]GlcNAc
Procedure, shortened: as §1

[10] = biological target: Fuc(a1-2)[Gal(a1-3)]Gal(b1-4)GlcNAc(b1-2)Man
Procedure, shortened: as §1

[11] = biological target: Fuc(a1-3)[Gal(b1-4)]GlcNAc(b1-2)Man(a1-3)[Fuc(a1-3)[Gal(b1-4)]GlcNAc(b1-2)Man(a1-6)]Man(b1-4)GlcNAc(b1-4)GlcNAc
Procedure, shortened: as §1

[12] = biological target: Fuc(a1-3)[Gal(b1-4)]GlcNAc(b1-3)Gal(b1-4)[Fuc(a1-3)]GlcNAc(b1-3)Gal(b1-4)[Fuc(a1-3)]GlcNAc
Procedure, shortened: as §1

[13] = biological target: Fuc(a1-3)[Gal3S(b1-4)]Glc
Procedure, shortened: as §1

[14] = biological target: Gal(a1-3)Gal(b1-3)[Fuc(a1-4)]GlcNAc(b1-2)Man(a1-3)[Gal(a1-3)Gal(b1-3)[Fuc(a1-4)]GlcNAc(b1-2)Man(a1-6)]Man(b1-4)GlcNAc(b1-4)GlcNAc
Procedure, shortened: as §1

[15] = biological target: Gal(a1-3)Gal(b1-4)GlcNAc(b1-2)Man
Procedure, shortened: as §1

[16] = biological target: Gal(a1-3)Gal(b1-4)GlcNAc(b1-6)GalNAc
Procedure, shortened: as §1

[17] = biological target: Gal(b1-3)GlcNAc(a1-6)Gal(b1-4)GlcNAc
Procedure, shortened: as §1

[18] = biological target: Gal(b1-3)GlcNAc(b1-2)[Gal(b1-3)GlcNAc(b1-6)]Man(a1-6)[Gal(b1-3)GlcNAc(b1-2)Man(a1-3)]Man(b1-4)GlcNAc(b1-4)GlcNAc
Procedure, shortened: as §1

[19] = biological target: Gal(b1-3)GlcNAc(b1-3)Gal(b1-4)GlcNAc(b1-2)[Gal(b1-3)GlcNAc(b1-3)Gal(b1-4)GlcNAc(b1-6)]Man(a1-6)[Gal(b1-3)GlcNAc(b1-3)Gal(b1-4)GlcNAc(b1-2)Man(a1-3)]Man(b1-4)GlcNAc(b1-4)[Fuc(a1-6)]GlcNAc
Procedure, shortened: as §1

[20] = biological target: Gal(b1-3)GlcNAc(b1-3)Gal(b1-4)GlcNAc(b1-3)Gal(b1-4)GlcNAc(b1-2)[Gal(b1-3)GlcNAc(b1-3)Gal(b1-4)GlcNAc(b1-3)Gal(b1-4)GlcNAc(b1-6)]Man(a1-6)[Gal(b1-3)GlcNAc(b1-3)Gal(b1-4)GlcNAc(b1-3)Gal(b1-4)GlcNAc(b1-2)Man(a1-3)]Man(b1-4)GlcNAc(b1-4)[Fuc(a1-6)]GlcNAc
Procedure, shortened: as §1

[21] = biological target: Gal(b1-3)[Neu5Ac(a2-6)]GlcNAc(b1-4)Gal(b1-4)Glc
Procedure, shortened: as §1

Gal(b1-4)Gal = biological target: Gal(b1-4)Gal
Procedure, shortened: as §1

[22] = biological target: Gal(b1-4)GalNAc(a1-3)[Fuc(a1-2)]Gal(b1-4)GlcNAc
Procedure, shortened: as §1

[23] = biological target: Gal(b1-4)GlcNAc(b1-2)Man(a1-3)[Man(a1-6)]Man(b1-4)GlcNAc(b1-4)GlcNAc
Procedure, shortened: as §1

[24] = biological target: Gal(b1-4)GlcNAc(b1-2)[Gal(b1-4)GlcNAc(b1-4)]Man(a1-3)[Gal(b1-4)GlcNAc(b1-2)Man(a1-6)]Man(b1-4)GlcNAc(b1-4)GlcNAc
Procedure, shortened: as §1

[25] = biological target: Gal(b1-4)GlcNAc(b1-2)[Gal(b1-4)GlcNAc(b1-4)]Man(a1-3)[GlcNAc(b1-4)][Gal(b1-4)GlcNAc(b1-2)[Gal(b1-4)GlcNAc(b1-6)]Man(a1-6)]Man(b1-4)GlcNAc(b1-4)GlcNAc
Procedure, shortened: as §1

[26] = biological target: Gal(b1-4)GlcNAc(b1-2)[Gal(b1-4)GlcNAc(b1-6)]Man(a1-6)[Gal(b1-4)GlcNAc(b1-2)Man(a1-3)]Man(b1-4)GlcNAc(b1-4)GlcNAc
Procedure, shortened: as §1

[27] = biological target: Gal(b1-4)GlcNAc(b1-3)Gal(b1-4)GlcNAc(b1-2)[Gal(b1-4)GlcNAc(b1-3)Gal(b1-4)GlcNAc(b1-6)]Man(a1-6)[Gal(b1-4)GlcNAc(b1-3)Gal(b1-4)GlcNAc(b1-2)Man(a1-3)]Man(b1-4)GlcNAc(b1-4)GlcNAc
Procedure, shortened: as §1

B1: Mermaid1 (Stilbonema majum) (protein)
chain: MGSSHHHHHHSSGLVPRGSHMAASGWLRSPQGTVVKLYRRSLSWSKADEFCKDVDGRLVVDRTADMHLFLIKNVLKEKKSRVWVGLRRTAPHSRTWIWSDGTRQNEDDLDANLWLRDEPNDAAGEEECALFMYSPWEKAWGLNDYLCRGGCRSYQFICEKWIR
[1]
  glycan array binding signal (z-score): -0.132
[2]
  glycan array binding signal (z-score): -0.578
Fuc(a1-2)Gal(b1-4)Glc6S
  glycan array binding signal (z-score): 2.97
[3]
  glycan array binding signal (z-score): 3.06
[4]
  glycan array binding signal (z-score): -0.219
[5]
  glycan array binding signal (z-score): 0
[6]
  glycan array binding signal (z-score): 1.58
Fuc(a1-2)Gal6S(b1-4)Glc
  glycan array binding signal (z-score): -0.65
[7]
  glycan array binding signal (z-score): 3.08
[8]
  glycan array binding signal (z-score): -0.403
[9]
  glycan array binding signal (z-score): -0.259
[10]
  glycan array binding signal (z-score): -0.732
[11]
  glycan array binding signal (z-score): -0.717
[12]
  glycan array binding signal (z-score): -0.381
[13]
  glycan array binding signal (z-score): 0.419
[14]
  glycan array binding signal (z-score): 2.49
[15]
  glycan array binding signal (z-score): -0.331
[16]
  glycan array binding signal (z-score): -0.176
[17]
  glycan array binding signal (z-score): 0.067
[18]
  glycan array binding signal (z-score): -0.787
[19]
  glycan array binding signal (z-score): 4.98
[20]
  glycan array binding signal (z-score): 6.8
[21]
  glycan array binding signal (z-score): -0.953
Gal(b1-4)Gal
  glycan array binding signal (z-score): 3.2
[22]
  glycan array binding signal (z-score): 1.62
[23]
  glycan array binding signal (z-score): 2.41
[24]
  glycan array binding signal (z-score): 0.823
[25]
  glycan array binding signal (z-score): -1.01
[26]
  glycan array binding signal (z-score): -0.567
[27]
  glycan array binding signal (z-score): 4.04
